Reference: PubChem BioAssay AID1508600 (Functional Genomics Laboratory (NCATS/FGL), 2020)
Hit rate of the full screen: of about 53,000 sequences, about 3,700 (7%) were called active. The entries come from a sample that favours actives as a whole. Unmarked numbers belong to inactive results.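 The calls were made as follows: active = gene knockdowns whose robust z-score for IL-1 alpha signal is at least 2 or at most -2, so actives lie on both sides; inactive = the rest.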

Assay: Components of the Cytosolic LPS Sensing Pathway: Gene Identification via Genome-wide siRNA Screen;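 also: robust z of the log signal after scaling to non-targeting control siRNA wells of the plate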
Settings: RAW264.7 macrophages, IL-1a HTRF, actives lie on both sides, screened at 100 nM (by protocol), cells primed 5 h with Pam3CSK4 first
In short: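 Supernatant IL-1a by HTRF from RAW264.7 cells primed with Pam3CSK4 (5 hours) and transfected with LipidA (24 hour) after 48h siRNA knockdown at 100 nM; cell viability checked with CellTiter-Glo.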

With “GCACUGUUUGUGCAAACAATT against C130071C03Rik” the z-score was -2.22 (active).
With CCCACUGGUGUACGUGAUCTT against Bdkrb2 the z-score was 2.21 (active).
With GGUCAAAGUUAUGCAAUGUTT against Rp9 the z-score was -2.02 (active).
For GGACUUGAUUAUCUACACUTT against Stk24, the z-score was -2.24 (active).
In the case of GCGUAACUACUACAUGAAUTT against Ano9, the z-score is reported as -2.33 (active).
For GCAGCUACUACACCAACCATT against Dlx2, the z-score was -2.46 (active).
With GGACGAUUUAAGGAUUUUUTT against Dcun1d1 the z-score was -2.4 (active).
In the case of GGCGUAUUCUGGUAUCCAGTT against Celf1, the z-score is reported as 2.08 (active).
In the case of GGCCCAUGAUCCAUUUUGGTT against Prnp, the z-score is reported as -2.07 (active).
For GCUUUUCGGAGCUCUAUAUTT against Sipa1, the z-score was -2.23 (active).
In the case of GGACAUGAGGACUGUAUCATT against Clec4g, the z-score is reported as -3.2 (active).
In the case of CCAGCUAUGAAUCAGAAUGTT against Bend6, the z-score is reported as 2.6 (active).
In the case of GCUCGAACAUAGCAGCAAGTT against BC061195, the z-score is reported as -2.11 (active).
In the case of GCCAAGUGGUGACAUCAACTT against Ralgds, the z-score is reported as 2.7 (active).
For GGUACCAGACCUCAUAGUUTT against Cep95, the z-score was 2.16 (active).

First: CCACUCUAAUGAUGUUUUUTT against Slc46a3
Second: GGCUAAGGAAUGUCAAUAATT against Dnajc5g
The z-score of the first is higher: 0.411 for the first, 0.0787 for the second.

Compared with GGUGCUACCUCUAGAUAUUTT against Utp3, CCACUUCUCUAAGACAAUCTT against Acox3 is lower in z-score: 1.96 for the first, -0.107 for the second.

First: CCCAUUGGAACUGCUGUAATT against Metrnl
Second: CGAAUAUGGUAUUCACUCATT against Skint4
The z-score of the first is higher: 0.932 for the first, 0.157 for the second.

Going from GCCCUUACAUUUUAUACUATT against Zfp93 to CCACGUCCUCUACUUGUAUTT against Nmbr, the z-score falls from 1.1 to -0.813.

Going from GGACUUACUUCCCAUUUCGTT against Gdpd3 to GGUGUAUGCGUCACUAGAATT against Rxra, the z-score falls from 0.297 to 0.0162.

Compared with GGACUACUCUGCCAGAUGGTT against Fam71f1, GCUUUAAGUACUUUAACGCTT against Ncr1 is higher in z-score: 0.0252 for the first, 1.04 for the second.

Compared with CGAAAACAGUACGAUGCUUTT against Dnajb11, CCUCAAUGAAGACCCAUUATT against Kif1b is lower in z-score: 1.03 for the first, -1.35 for the second.

Going from GGUUUUCUAUGGAAGAGAUTT against Igdcc4 to GGUAUCCACUGUGCCAACCTT against Ush2a, the z-score falls from 0.835 to -0.343.

First: CGAUCGUAUUCAAUGGAAATT against Rims2
Second: GCAUCUGCAUUUUUUGCUATT against Prox1
The z-score of the first is lower: -0.998 for the first, 1.29 for the second.

First: GCUUUUGCUACAAGUGUAUTT against Cop1
Second: GGCAGAUGGCCGAAUUGAUTT against Rest
The z-score of the first is higher: -0.593 for the first, -1.13 for the second.

Going from CCAAGUACCCUGAGAGUUUTT against Pnpla6 to GCCAAACGAACAACAAAACTT against Chrm3, the z-score falls from 1.46 to -0.166.

First: CGUACCACACGAUGAAUAGTT against Pou4f1
Second: CCGCAUGAACUUCCUACAGTT against Ugt1a1
The z-score of the first is lower: -0.525 for the first, 1.2 for the second.

First: GCACUGAACUUUCCUGACCTT against Ppdpf
Second: CCAUUCGAGAUGAGAAGAATT against Gcc1
The z-score of the first is higher: 1.78 for the first, -0.287 for the second.

Going from GGGAAAAGAUCGACAAAGATT against Plk2 to GGAAAAGGAGGAGAGUUAUTT against Nkapl, the z-score rises from -0.217 to 0.153.

Compared with GGGUGGUGGCAUUAAACUUTT against Stk36, GGCAGACGGUAAUAAACAUTT against Ralgapb is lower in z-score: 1.75 for the first, -1.08 for the second.

Going from GCGUGUAUACCAGCCUUACTT against Egfl7 to GGAAGGAUCUAAUCUUUUUTT against Vamp2, the z-score rises from 0.0437 to 1.56.

Going from GGAAGAAUUCUUGAAGAUGTT against Cetn4 to GCUAUGUGUUGAUUUAAAGTT against Pdk1, the z-score falls from 1.13 to 0.422.

Compared with GGCUACAGCCGUCAAAGAUTT against R74862, GGAAGAAGCCUUUUGAGUGTT against Peg3 is higher in z-score: -0.091 for the first, 1.39 for the second.

Going from CCGAAAGAUCAGCACAUCCTT against Olfr24 to CGGCUGUGUGCAUUUAAAGTT against Bmpr2, the z-score rises from -0.184 to 0.616.

Compared with CCUUUGAUUCACAAUGGUUTT against Smad4, GGGUUUCAACCGUCACCUGTT against Pygl is lower in z-score: -0.0886 for the first, -1.89 for the second.

Going from “GGCCCUUACAGAGUCUGGATT against B930095G15Rik” to CGAAUUCAUACCAAGAAAGTT against Myo3a, the z-score falls from 0.833 to 0.477.

Going from GGGCAAUGUGUUUAUGUAUTT against Tmem30a to GGAUAUACAAAGGAACGCATT against Wdr20rt, the z-score falls from -0.264 to -0.862.

First: GGUUCUGACCACCUACAUATT against Htr3a
Second: GGCUAUACCCUGAAAUAUUTT against Slitrk4
The z-score of the first is lower: -1.62 for the first, -0.00892 for the second.

Going from CCUACUACACCACUUGGGUTT against Dpm2 to GGGCAAAUUAGAGACCAAGTT against Nwd2, the z-score rises from 0.365 to 0.692.

Going from GGAGGAUAUGAGCAAGUACTT against Isg20 to GGUUAACGGAUCAACAUUUTT against Ube2d2a, the z-score rises from -0.476 to 1.71.

Going from GGAAUUUUCUUCAUUUGGATT against Pabpc5 to GGGAAGAAAAUGAAAGGUUTT against Cdk5rap2, the z-score falls from -0.878 to -1.14.

First: GGUGUCAACCAGUUGUUUUTT against Nr2c1
Second: CCUAAAGUCACAUCUAAGATT against Pum3
The z-score of the first is lower: -1.2 for the first, 1.06 for the second.
